Only a selection was taken, and hits are over-represented in it overall.
Dicer inh – human Dicer pre-microRNA cleavage inhibition; Q9UPY3; cat-ELCCA pre-miR-21 Dicer processing, chemiluminescence; hits give high values; z-score at 25 µM; 47,000 tested, 6% active; AID 1347074; in the data active = z-score above about 3, passing the limit was not always enough;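 also: plate controls were vehicle for no effect and no enzyme for full effect; higher signal means more uncleaved substrate so more Dicer inhibition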
Target sequence (Q9UPY3 whole entry, looked up): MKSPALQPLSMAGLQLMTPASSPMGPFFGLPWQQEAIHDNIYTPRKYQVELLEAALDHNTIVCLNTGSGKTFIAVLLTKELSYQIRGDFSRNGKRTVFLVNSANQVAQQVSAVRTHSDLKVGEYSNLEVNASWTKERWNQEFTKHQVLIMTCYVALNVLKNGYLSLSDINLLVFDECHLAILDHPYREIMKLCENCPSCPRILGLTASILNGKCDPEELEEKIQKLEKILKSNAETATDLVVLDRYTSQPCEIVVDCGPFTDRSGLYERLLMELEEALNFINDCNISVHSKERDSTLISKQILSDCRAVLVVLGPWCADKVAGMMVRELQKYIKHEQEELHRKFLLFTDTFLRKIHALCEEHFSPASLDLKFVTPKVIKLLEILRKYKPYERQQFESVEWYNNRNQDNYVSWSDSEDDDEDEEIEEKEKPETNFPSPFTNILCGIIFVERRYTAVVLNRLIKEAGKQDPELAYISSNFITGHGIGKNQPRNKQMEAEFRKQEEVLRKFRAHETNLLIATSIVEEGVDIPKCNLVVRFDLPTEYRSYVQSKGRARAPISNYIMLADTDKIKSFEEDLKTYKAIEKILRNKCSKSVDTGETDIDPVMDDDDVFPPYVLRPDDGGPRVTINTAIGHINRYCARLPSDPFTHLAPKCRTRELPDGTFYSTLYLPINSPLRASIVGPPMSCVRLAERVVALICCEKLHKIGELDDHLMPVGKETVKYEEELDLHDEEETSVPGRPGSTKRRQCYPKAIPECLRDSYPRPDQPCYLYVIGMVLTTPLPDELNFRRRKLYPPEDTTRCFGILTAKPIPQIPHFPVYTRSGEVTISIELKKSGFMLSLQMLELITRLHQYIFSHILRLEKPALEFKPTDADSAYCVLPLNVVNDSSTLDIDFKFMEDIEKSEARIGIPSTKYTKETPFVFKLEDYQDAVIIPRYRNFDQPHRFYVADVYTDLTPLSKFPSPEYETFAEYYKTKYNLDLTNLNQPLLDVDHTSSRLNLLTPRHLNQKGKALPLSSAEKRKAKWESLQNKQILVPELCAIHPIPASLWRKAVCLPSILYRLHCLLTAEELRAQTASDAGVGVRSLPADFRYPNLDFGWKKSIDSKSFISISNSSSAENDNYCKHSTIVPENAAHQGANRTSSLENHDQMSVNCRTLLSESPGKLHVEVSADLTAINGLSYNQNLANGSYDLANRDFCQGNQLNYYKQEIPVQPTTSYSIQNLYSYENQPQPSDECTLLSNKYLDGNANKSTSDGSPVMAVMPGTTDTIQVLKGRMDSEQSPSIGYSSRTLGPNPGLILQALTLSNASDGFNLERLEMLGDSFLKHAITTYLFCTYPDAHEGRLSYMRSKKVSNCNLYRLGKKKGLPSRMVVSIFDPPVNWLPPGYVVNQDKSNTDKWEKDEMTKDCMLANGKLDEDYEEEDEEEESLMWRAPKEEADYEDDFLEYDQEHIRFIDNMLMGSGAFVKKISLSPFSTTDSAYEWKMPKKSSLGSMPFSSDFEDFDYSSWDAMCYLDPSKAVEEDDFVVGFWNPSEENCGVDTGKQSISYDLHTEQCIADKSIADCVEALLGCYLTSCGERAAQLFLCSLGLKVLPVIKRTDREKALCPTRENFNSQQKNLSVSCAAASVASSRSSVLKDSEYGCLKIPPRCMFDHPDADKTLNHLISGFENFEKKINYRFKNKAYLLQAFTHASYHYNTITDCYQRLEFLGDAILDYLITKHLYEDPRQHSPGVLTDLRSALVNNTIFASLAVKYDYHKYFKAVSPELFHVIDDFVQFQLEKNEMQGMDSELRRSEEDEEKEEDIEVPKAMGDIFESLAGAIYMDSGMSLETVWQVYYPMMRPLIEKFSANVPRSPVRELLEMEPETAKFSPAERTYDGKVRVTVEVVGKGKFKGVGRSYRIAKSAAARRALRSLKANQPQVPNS
Active calls of the source: *.

SMILES	Dicer inh
N#Cc1cnc(Sc2nnc(-c3cccs3)n2-c2ccc(Cl)cc2)nc1N	-0.15
Cc1ccc(-c2nnc(-c3ccccc3)o2)cc1	2
Cc1[nH][nH]c(=O)c1C(c1cccnc1)c1c(C)[nH][nH]c1=O	-6.3
COC(=O)C(C)Sc1ncnc2c1sc1nc(N3CCOCC3)c3c(c12)CCCC3 (stereo not given)	1.7
Cc1onc(-c2ccccc2)c1CNS(=O)(=O)c1ccc(-c2cnco2)cc1	-0.38
CC(C)(C)NC(=O)[C@@H]1C[C@@H]2CCCC[C@@H]2CN1C(=O)COc1ccc(Cl)cc1Cl	-0.67
CSc1sc(C(=O)N/N=C/c2c(Cl)cccc2Cl)cc1S(=O)(=O)C(C)C	-0.81
COc1ccc(C(c2ccc(N(C)C)cc2)c2ccc(N(C)C)cc2)c(C)c1C	3.2*
COC(=O)C1=C(C)NC2=C(C(=O)CC(c3ccc(F)cc3)C2)C1c1cn[nH]c1-c1ccccc1 (stereo not given)	-0.55
FC(F)(F)c1cccc(NC(=S)Nc2ccccc2C(F)(F)F)c1	-0.33
O=[N+]([O-])c1cccc2cn[nH]c12	-0.78
CS(=O)(=O)c1scc(-c2ccccc2)c1C#N	-1.1
C#CCN1C(=O)C(=O)c2cc(Br)ccc21	4.3*
COc1ccc(CCNC(=S)NC(=O)c2ccccc2)cc1OC	0.83
C=CCOc1ccc2c(=O)c(Oc3ccccc3Cl)coc2c1	-0.84
COc1ccc(C(=O)CSc2nnc3n2CCCN3C(=O)c2cccc([N+](=O)[O-])c2)cc1	3
Fc1ccc(Cn2nnc3ccccc32)cc1	2.6
CCCc1c(Cc2c(F)cccc2Cl)c(=O)oc2cc(OC(=O)COC)ccc12	4.4*
O=C(NC(=S)NCC1CC1)c1ccccc1	-0.16
O=C(c1ccco1)N(c1cc2sc(=O)oc2c2ccccc12)S(=O)(=O)c1ccccc1	-3.8
Cc1nc(-c2ccc(S(=O)(=O)N3CCN(c4nc(-c5ccccc5)ns4)CC3)s2)cs1	-0.42
CCOc1ccc(S(=O)(=O)Nc2cnc3ccccc3c2)cc1	-2.8
O=[N+]([O-])c1ccc(CSc2nnc(-n3cccc3)s2)cc1	11
FC(F)(F)c1cc(Cl)cnc1NN=C1C2CC3CC(C2)CC1C3	3.6
COC(=O)c1c(C)oc2ccc(OCc3ccc(C)cc3)cc12	0.27
SMILES	Dicer inh
CC1CC(C)CN(c2ccc(S(N)(=O)=O)cc2[N+](=O)[O-])C1 (stereo not given)	-1.1
CN(C)/C=C/C(=O)c1csc2ccccc12	3.5*
CCOC(=O)c1c(NC(=O)Cn2nc(C(F)(F)F)c3c2CCC3)sc2c1CCCC2	0.11
COC(=O)CN1C(=O)C(=O)c2ccccc21	-1.6
O=C(Oc1ccccc1)c1ccc(=O)oc1	1.7
CCOC(=O)c1c(N)sc2c1CCC2	-2.8
Cc1cc(Br)cnc1N=CNO	0.37
Nc1ccc(CCc2nc3ccccc3[nH]2)cc1	6.5*
CC1(C)Cc2nc(N3CCCC3)c(C#N)cc2CO1	-1.8
CC(=O)N1N=C(c2ccc(Br)cc2)OC1c1ccc(F)cc1 (stereo not given)	3.2*
CN(C)c1ccc(C2C(C#N)=C3N=C(N)c4ccccc4N3C3=C2C(=O)CC(C)(C)C3)cc1 (stereo not given)	6.9*
CCCOc1ccc2nc(NC(=O)OC)sc2c1	1.3
Cc1ccc(S(C)(=O)=NC(=O)c2cc(C(F)(F)F)cc(C(F)(F)F)c2)cc1 (stereo not given)	-1.8
CNS(=O)(=O)c1ccc(C)c(-c2nnc3c4ccccc4c(C)nn23)c1	4.5*
CCOC(=O)c1c(NS(=O)(=O)c2ccc(OC)c(OC)c2)sc2c1CCC2	-1.3
C=CCSC1=C(C#N)C(c2ccc(O)cc2)CC(=O)N1 (stereo not given)	1.1
O=c1cc(CSc2ccc(Cl)cc2)[nH]n1-c1ccccc1	35
COc1cc(C2Oc3ccccc3C3CC(c4ccccc4O)=NN32)ccc1O (stereo not given)	11*
COc1ccc(C(=O)/C=C/Sc2cc(Cl)ccc2Cl)cc1	-0.17
O=C(NNS(=O)(=O)c1ccc(Cl)c(Cl)c1)c1sccc1-n1cccc1	-0.82
Nc1ccc(C(=O)OCCCc2nc3ccc(N)cc3[nH]2)cc1	-2.3
Fc1ccc(Cc2cnc(Nc3ccc(F)cc3)s2)cc1	0.63
O=[N+]([O-])c1ccc(CSc2ccc(F)cc2F)c(Cl)c1	-1.2
CCOC(=O)CC(=O)c1c[nH]c2ccccc12	15
CN(C)CCCN1C(=O)C(O)=C(C(=O)c2cccs2)C1c1ccncc1 (stereo not given)	1.2
SMILES	Dicer inh
Cc1cc(C)c(CSc2nccn2C)c(C)c1	0.11
NNC(=O)c1ccc([N+](=O)[O-])cc1Cl	-0.83
COC(=O)c1ccsc1NC(=O)c1ccc(C(F)(F)F)cc1	0.49
CCn1c2ccc(Br)cc2c2cc(Br)cc(Br)c21	-0.24
Cc1ccsc1/C=C/c1noc(-c2ccccc2O)n1	3.3*
COc1ccc2c(c1)-c1nc(NC(=O)c3ccco3)sc1CC2	5*

Screens deposited in PubChem by Center for Chemical Genomics, University of Michigan.
